Data taken from PubChem BioAssay (NCATS).
Results filed as inconclusive are left out. Entries that show only a call come without a potency. The source made the active and inactive calls. The call rests on the fitted dose curve.

Legend:
[1] = Primary qHTS for inhibitors of SARS-S pseudo-typed particle cell entry (AID 1479145); further: nearly all actives have a fitted effect of over 45% in size; further: potency means the concentration at half of the fitted maximal effect
[2] = Primary qHTS for Huh7 cytotoxicity: counterscreen for inhibitors of MERS-S pseudotyped particle cell entry (AID 1479147)
[3] = Primary qHTS for Vero E6 cytotoxicity: counterscreen for inhibitors of SARS-S pseudo-typed particle cell entry (AID 1479150); further: potency means the concentration at half of the fitted maximal effect
[4] = Primary qHTS for inhibitors of MERS-S pseudo-typed particle cell entry (AID 1479149); further: nearly all actives have a fitted effect of over 60% in size

Compound	Potency [1]	Potency [2]	Potency [3]	Potency [4]
CC(=O)Nc1ccc(CC(=O)O)cc1	inactive	inactive	inactive	
O=C(O)CCCCC1CCSS1 (stereo unspecified)	inactive		inactive	inactive
CN1C[C@@H]2C[C@H]1CN2c1cc2c(cc1F)c(=O)c(C(=O)O)cn2C1CC1	inactive	inactive	inactive	
Cc1cc(OI)c(C(C)C)cc1-c1cc(C(C)C)c(OI)cc1C	inactive	inactive	inactive	
Nc1nc(Cl)nc2c1ncn2[C@@H]1O[C@H](CO)[C@@H](O)[C@@H]1F	20 µM (active)	inactive	inactive	
C[C@@H]1O[C@@H]1P(=O)(O)O		inactive	inactive	inactive
O=C(O)CCCC[C@@H]1SC[C@@H]2NC(=O)N[C@@H]21	inactive	inactive	inactive	
C[C@@H]1CN(c2c(F)c(F)c3c(=O)c(C(=O)O)cn(C4CC4)c3c2F)C[C@H](C)N1		inactive	inactive	inactive
Nc1cc(C(Cl)=C(Cl)Cl)c(S(N)(=O)=O)cc1S(N)(=O)=O	inactive	inactive	inactive	
Cc1cc2c(cc1S(N)(=O)=O)S(=O)(=O)CCC2	inactive	inactive	inactive	
CC(C)(Sc1cc(C(C)(C)C)c(O)c(C(C)(C)C)c1)Sc1cc(C(C)(C)C)c(O)c(C(C)(C)C)c1		inactive	inactive	inactive
CC(C(=O)O)c1ccc2c(c1)CC(=O)c1ccccc1S2 (stereo unspecified)	inactive	inactive	inactive	
CC(C)Cc1ccc(CC(=O)O)cc1		inactive	inactive	inactive
COc1cc(NS(C)(=O)=O)ccc1Nc1c2ccccc2nc2ccccc12	0.794 µM (active)		25.1 µM (active)	
